This is a sample that favours compounds with a hit; in the whole collection about 3.6% have one here.
Mtb FBA inh: Mtb FBA enzyme inhibitors, primary screen, biochemical, fluorescence, strain H37Rv; 360,000 tested, 2.3% active; purified M. tuberculosis FBA, fluorescence read-out; AID 588726, 2011; Fructose-bisphosphate aldolase (Mycobacterium tuberculosis (strain ATCC 25618 / H37Rv)), …; inhibition, % at 1 µM; in the data active = inhibition above about 27%;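 also: 0% = vehicle and 100% = reference inhibitor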
Target sequence (P9WQA3 whole entry, looked up): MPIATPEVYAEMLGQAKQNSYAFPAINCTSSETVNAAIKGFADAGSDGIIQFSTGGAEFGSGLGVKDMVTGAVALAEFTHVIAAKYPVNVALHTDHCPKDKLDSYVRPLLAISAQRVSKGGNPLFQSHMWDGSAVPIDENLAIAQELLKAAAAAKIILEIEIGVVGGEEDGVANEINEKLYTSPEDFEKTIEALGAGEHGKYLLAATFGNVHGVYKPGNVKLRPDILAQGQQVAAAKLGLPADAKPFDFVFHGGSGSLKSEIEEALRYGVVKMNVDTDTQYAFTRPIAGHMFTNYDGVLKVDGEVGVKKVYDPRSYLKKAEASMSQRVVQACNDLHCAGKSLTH
Mtb hypoxia inh: PubChem AID 1159583. M. tuberculosis hypoxia-regulated fluorescent reporter, fluorescence. fluorescence inhibition, % (test concentration not listed). 300,000 tested, 0.1% active; in the data active = fluorescence inhibition mostly above about 23%, no sharp cut-off; inactive = mostly below about 17%
GDH-TPI inh: GDH-TPI coupling enzyme inhibitors, primary screen, artefact control for M. tuberculosis FBA inhibitor project, biochemical, absorbance, full deck; GDH-TPI coupled enzyme counterscreen, NADH absorbance; inhibition, % at 4.8 µM; 360,000 tested, 1.2% active; AID 588335, 2011; in the data active = inhibition above about 30%;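 also: 0% = DMSO wells and 100% = wells lacking the enzyme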
DUSP3 inh: VHR1 phosphatase inhibitors, primary screen, biochemical, absorbance, uHTS. Dual specificity protein phosphatase 3 (Homo sapiens), P51452. recombinant VHR phosphatase, pNPP absorbance. inhibition, % at 13.3 µM. 290,000 tested, 0.52% active. AID 1654, 2009; in the data active = inhibition above about 50%
Target sequence (P51452 whole entry, looked up): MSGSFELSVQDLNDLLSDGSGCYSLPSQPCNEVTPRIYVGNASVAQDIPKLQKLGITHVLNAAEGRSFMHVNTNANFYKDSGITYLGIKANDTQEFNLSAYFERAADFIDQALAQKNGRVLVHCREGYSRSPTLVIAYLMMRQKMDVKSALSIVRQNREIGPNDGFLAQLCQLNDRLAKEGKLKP
Mtb bLac sens: beta-lactam sensitization of Mtb H37Rv, H37Rv; M. tuberculosis H37Rv growth with meropenem, percent inhibition; inhibition, % at 25 µM; 330,000 tested, 0.27% active; call rule not given here;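 also: growth measured after seven days incubation then overnight dye step; 0% = bacteria only wells and 100% = bacteria with antibiotic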
Starred values were filed as active, the others as inactive; ? = inconclusive; . = no result given; + = active, no number.

SMILES	Mtb FBA inh	Mtb hypoxia inh	GDH-TPI inh	DUSP3 inh	Mtb bLac sens
CCOC(=O)C(N=Nc1sc(C(=O)OCC)c(C)c1C(=O)OCC)=C(C)O	.	-11	.	.	.
Cc1cc(=O)oc2cc(NS(=O)(=O)c3ccccc3)ccc12	.	-2	37*	22	2
Cc1cc(C(=O)N/N=C/c2ccc[nH]2)n[nH]1	-4	.	39*	5	3
CCOc1ccc(CCNS(=O)(=O)c2c(C)nc3scc(C)n3c2=O)cc1OCC	-1	0	33*	0	9
Cc1cc(C)nc(SCC(=O)NN=Cc2cccs2)n1	.	10	.	.	.
C/C(C=Nn1cnnc1)=C/c1ccccc1	.	9	.	.	.
O=C(c1ccccc1)c1ccc(N2CCOCC2)cc1	3	.	38*	.	.
COc1cc(OC)c2ccc(=O)oc2c1	+	.	13	.	-11
C#CCOCCOCCOCCNc1nc(N2CCN(C(=O)C(CCCCN)n3cc(C(N)CC(N)=O)nn3)CC2)nc(N2CCN(C(=O)C(CC(N)=O)n3cc(C(N)C(C)CC)nn3)CC2)n1 (stereo unspecified)	.	3	.	.	.
Nc1nonc1-n1nnc(C(=O)N/N=C/c2cccs2)c1-c1ccc2c(c1)OCO2	2	.	39*	17	-4
CC(=O)Nc1sc(N/N=C/c2ccc(O)cc2)nc1-c1ccc(C)cc1	5	.	35*	0	89
CC1(C)NC(=O)N(CC(O)COc2ccc(-c3ccc(C#N)cc3)cc2)C1=O (stereo unspecified)	69*	0	-1	22	-17
O=C1[C@@H]2[C@@H](CN3CN(c4ccccc4)N=C(c4ccccc4)[C@@]23c2ccccc2)C(=O)N1c1ccccc1	34*	.	17	.	.
O=C(O)c1ccccc1-c1ncc(-c2ccccc2)o1	123*	13	18	.	-1
NC(=O)COc1ccc(/C=C2\C(=O)ON=C2c2ccccc2)cc1	-1	5	-1	.	3
COc1cc(C=NNc2ccc(C(=O)O)cc2)ccc1O	.	1	.	.	.
COc1ccc(-c2ccc(C(=O)Nc3ccccc3)c3occc23)c(C)c1	-2	.	4	.	.
NCC(=NO)c1ccc(Cl)cc1Cl	.	-2	.	.	.
C#CCOCCOCCOCCNc1nc(N2CCN(C(=O)Cn3cc(CCCN=C(N)N)nn3)CC2)nc(N2CCN(C(=O)C(C(C)CC)n3cc(CCCCN)nn3)CC2)n1 (stereo unspecified)	.	10	.	.	.
O=C1CC(C(=O)Nc2ccc(Cl)cc2)S/C(=N\N=C\c2ccco2)N1 (stereo unspecified)	-2	.	56*	1	-4
COc1cc(C=NNC(=O)CCn2cnc(-c3ccccc3)c2-c2ccccc2)ccc1O	.	-1	.	.	.
Nc1c(S(=O)(=O)c2cccs2)c2nc3ccccc3nc2n1CC1CCCO1 (stereo unspecified)	170*	2	23	16	?
CC1CC[C@]2(C(=O)O)CC[C@]3(C)C(=CCC4[C@@]5(C)CCC(O)[C@@](C)(C(=O)O)C5CC[C@]43C)C2[C@]1(C)O (stereo partly specified)	.	3	.	.	.
CN(C)c1ccc(-c2ccncc2)cc1	.	.	.	8	.
O=C(CC1CC=CCCCC(=O)OC(c2ccccc2)CNC1=O)NCCO (stereo unspecified)	.	0	.	.	.
SMILES	Mtb FBA inh	Mtb hypoxia inh	GDH-TPI inh	DUSP3 inh	Mtb bLac sens
COc1ccccc1/C=C(\NC(=O)c1ccc(OC)c(OC)c1)C(=O)Nc1ccc([N+](=O)[O-])cc1	0	-3	36*	1	-6
O=C(C=Cc1ccco1)N1CCCC(c2ccccc2)C1 (stereo unspecified)	.	3	.	.	.
C[C@H](O)[C@H](O)[C@H]1CNc2nc(N)[nH]c(=O)c2N1	73*	.	18	.	4
COc1ccc(C(=O)N/N=C/c2ccc(SC)cc2)cc1	-1	.	46*	-14	-2
C#CCSc1nc(C)cc(C(=O)OCC)c1C#N	3	2	0	-5	16
S=c1[nH]ncn1/N=C/c1ccc(N2CCOCC2)cc1	1	.	28	0	3
CCn1c(C)nc2cc(C(=O)N/N=C(\C)c3ccc(N4CCOCC4)cc3)ccc21	-3	.	17	13	0
CCn1c(SCC(=O)Nc2ccc(C(C)=O)cc2)nc2nc3c(cc2c1=O)CCCC3	-1	6	11	5	4
CSC[C@H](NC(=O)COc1cc2c(c3oc(=O)cc(C)c13)CCC(C)(C)O2)C(=O)O	+	7	7	24	-3
CNC(=O)c1[nH]cnc1C(=O)NC(CC(C)C)C(=O)OCc1ccccc1 (stereo unspecified)	.	10	.	.	.
CN(N=Cc1ccc(O)cc1O)c1ncc(C(F)(F)F)cc1Cl	.	11	.	.	.
O=c1[nH]c(/C=C/c2ccc([N+](=O)[O-])cc2)c([N+](=O)[O-])c(=O)[nH]1	0	7	31*	13	1
COc1cc(/C=N/NC(=O)c2cc(-c3ccccc3)nc3ccccc23)ccc1O	8	.	46*	-6	2
CC(Oc1ccc(Cl)cc1)C(=O)Nc1ccc(S(=O)(=O)Nc2nccs2)cc1 (stereo unspecified)	107*	-3	3	20	-2
COc1cc(/C=N/NC(=S)NCCc2ccccc2)cc(OC)c1OC	1	.	41*	10	14
CC(=O)/C(=C/Nc1ccc(Oc2ccccc2)cc1)c1ccccc1	0	.	7	3	87
O=C(O)c1ccc(N/N=C/C(Br)=C/c2ccccc2)cc1	1	.	66*	1	5
COc1ccc(CC(=O)Nc2ccc3c(C)cc(=O)oc3c2)cc1OC	12	6	15	-4	5
CC1=NN(C(N)=S)C(=O)C1N=Nc1c(C)n(C)n(-c2ccccc2)c1=O (stereo unspecified)	-11	-7	31*	.	-1
O=C(CC(=O)c1ccccc1)Nc1cc([N+](=O)[O-])ccc1Cl	0	11	31*	-12	0
CCOC(=O)c1sc2nc(C)nc(NCc3ccc(Cl)cc3)c2c1C	18	11	7	66	-3
CSc1nc2nc(C)cc(-c3ccccc3)n2n1	25	-1	9	17	-17
Cc1cccc(NC(=O)[C@@H]2CCCN2C(=O)OC(C)(C)C)c1	-2	0	5	58*	-12
COC(=O)CNC(=O)CSc1nc2sc(-c3ccccc3)cc2c(=O)n1-c1ccccc1	1	12	47*	.	97
O=C(NN=Cc1ccc(-c2ccccc2[N+](=O)[O-])o1)c1cncc(Br)c1	.	6	.	.	.
COc1ccc(S(=O)(=O)Nc2cccc3c2OC(CN(C)C(=O)Nc2ccc(C(F)(F)F)cc2)C(C)CN(C(C)CO)C3=O)cc1 (stereo unspecified)	.	6	.	.	.
COC(=O)C1=C(c2cc3ccccc3s2)CC2CCC1N2C(=O)NCCNC(C)=O (stereo unspecified)	.	20	.	.	.
COc1cccc(-c2c(C(=O)N/N=C/c3ccc(C)o3)nnn2-c2nonc2N)c1	-1	.	47*	9	16
